Compound activity deposited in PubChem BioAssay by National Center for Advancing Translational Sciences (NCATS).
VDR inhibitor = inhibitors of human vitamin D receptor. P11473. VDR-SRC2-3 peptide fluorescence polarization, 2 h. Potency, µM, inactives show max response, negative = inhibition, hits mostly inhibitors. actives 0.93% (n = 400,000); note: % is set by controls: 0 for no effect and ±100 for the full control effect
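Two reagent solutions held at 4 deg C in the dark were dispensed, compounds pinned at 23 nl, and the mixture incubated 2 h at room temperature. Read-out: fluorescence polarization of VDR–SRC2-3 peptide binding.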
BRCA1 expr up = increases BRCA1 expression; MCF7-BRCA1-FFLuc reporter, luminescence, 48 h; response scale: scaled: vehicle 0%, 10 µM genistein 100%; Potency, µM (highest dose often 46.1 µM), inactives show top-dose activation, actives largely listed as activators; actives 1.1% (n = 380,000); AID 624202; note: nearly all actives have a fitted effect of over 80% in size
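Luminescence from a BRCA1-driven firefly luciferase in MCF7 cells was the read-out, taken 15 min after substrate addition following 48 h compound exposure at 37 °C. Data were normalized to a 10 microM genistein control and DMSO vehicle.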
PLK1 PBD block = PLK1 (human) polo-box domain binding inhibition; Plk1 PBD binding of FITC phosphopeptide, fluorescence polarization; Potency, µM, without a hit: max response, negative = inhibition, hits mostly inhibitors; actives 2.8% (n = 360,000); note: series mostly up to about 57 µM; % is set by controls: 0 for no effect and ±100 for the full control effect; nearly all actives have a fitted effect of over 65% in size
Target sequence (P53350 whole entry, looked up, the tested form may be a part): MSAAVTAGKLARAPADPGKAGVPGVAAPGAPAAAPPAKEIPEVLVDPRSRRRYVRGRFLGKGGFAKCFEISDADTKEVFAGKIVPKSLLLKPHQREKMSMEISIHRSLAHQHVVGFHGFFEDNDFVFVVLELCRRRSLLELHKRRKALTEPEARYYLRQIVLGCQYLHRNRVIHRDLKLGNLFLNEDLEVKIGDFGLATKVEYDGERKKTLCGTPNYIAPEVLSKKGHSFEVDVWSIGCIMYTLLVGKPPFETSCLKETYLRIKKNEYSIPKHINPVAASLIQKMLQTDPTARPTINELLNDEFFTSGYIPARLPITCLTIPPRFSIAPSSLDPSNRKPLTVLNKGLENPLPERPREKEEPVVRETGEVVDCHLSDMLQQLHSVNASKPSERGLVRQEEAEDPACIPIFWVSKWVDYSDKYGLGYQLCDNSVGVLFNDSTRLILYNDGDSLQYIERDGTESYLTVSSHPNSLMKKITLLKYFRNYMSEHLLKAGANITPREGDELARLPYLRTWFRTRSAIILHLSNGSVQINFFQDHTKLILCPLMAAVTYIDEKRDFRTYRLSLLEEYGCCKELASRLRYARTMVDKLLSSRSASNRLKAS
Tb PFK inh-1 = inhibitors of T. brucei phosphofructokinase | T. brucei PFK, ADP-Glo luminescence | Potency, µM (series often up to 57.5 µM), for inactives: top-dose activity, negative = inhibition, actives largely listed as inhibitors | actives 0.17% (n = 330,000) | AID 485367;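 note: 0% = uninhibited 1x PFK enzyme wells and -100% = no-enzyme wells; nearly all actives have a fitted effect of over 60% in size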
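ADP-Glo luminescence quantified ADP after 45 min at room temperature, with 1.25 nM T. brucei PFK, 0.1 mM ATP and 0.5 mM fructose-6-phosphate in pH 8.0 TEA buffer. qHTS titrations up to 57 µM; curves classified by quality.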
TbPFK ATP = Tb phosphofructokinase inhibition, orthogonal luminescence; actives 47% (n = 1,100); Tb PFK enzyme, ATP depletion, Kinase-Glo Plus luminescence; shares compounds with Tb PFK inh-1; Potency, µM (series often up to 57.5 µM), without a hit: top-dose inhibition; calls by dose curve; note: nearly all actives have a fitted effect of over 60% in size
Tb PFK inh-2 = T. brucei PFK enzyme inhibition, hit validation; shares compounds with Tb PFK inh-1; actives 41% (n = 1,100); Potency, µM (highest dose often 57.5 µM), for inactives: top-dose activity change, negative = inhibition, usual class: inhibitors; purified T. brucei PFK, ADP-Glo luminescence, 45 min; AID 504637;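 note: plate controls were full PFK enzyme control for no effect and no enzyme control for full effect; nearly all actives have a fitted effect of over 60% in size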
* marks the source's active call; other numbers are inactive results; u = inconclusive; x = not tested or not shown. Shown are actives, neighbours in structure and some others; about 3.9% of the full set was active somewhere. Unless noted, calls come from the whole dose curve; as a rule, active = well fitted curve in the direction sought with a large enough effect; inconclusive = small, poorly fitted or top-dose-only effect, or another doubt; inactive = no such curve, though single readings can be large; an effect the other way counts as inactive or inconclusive. Potency is the fitted concentration of half-maximal effect.

SMILES	VDR inhibitor	BRCA1 expr up	PLK1 PBD block	Tb PFK inh-1	TbPFK ATP	Tb PFK inh-2
CC(=O)c1cccc(OCC(=O)N(C)CC(=O)NCc2ccco2)c1	7%	-2%	u	19µM*	2.4µM*	2.7µM*
CC1(C)[C@@H](O)C[C@H]2[C@](C)(O)[C@@H]3CC[C@H]4[C@@H](O)[C@@]3(C[C@@H](O)[C@@]21O)C[C@@]4(C)O	-8%	x	x	x	x	x
Cc1cc(C)nc(SCc2nnc(SCc3ccc([N+](=O)[O-])cc3)n2Cc2ccco2)n1	4%	-20%	-13%	u	11µM*	15µM*
COc1ccc(N2C(=O)NC(=O)/C(=C/c3ccc(N4CCOCC4)cc3)C2=O)cc1	x	x	x	4%	x	x
Cc1ccc(-c2cc(C(=O)Nc3nccs3)c3ccccc3n2)o1	7%	-10%	u	30µM*	21µM*	u
O=C(COC(=O)/C=C/c1ccco1)Nc1ncc(C(F)(F)F)cc1Cl	-6%	3%	-25%	17µM*	11µM*	13µM*
CCCCCCC(=O)CCCCCC/C=C/C[C@@H](O)[C@H](O)[C@@](N)(CO)C(=O)O	1%	x	x	x	x	x
CC1(C)CC(=O)C(C(C2=C(O)CC(C)(C)CC2=O)c2cccs2)C(=O)C1 (centres undefined)	50µM*	-5%	4.7µM*	u	29%	u
COc1ccc(-c2nc(CN3C(=O)CN=C(c4ccccc4)c4cc(Cl)ccc43)c(C)o2)cc1	17%	x	x	x	x	x
CC(=O)CC(c1ccccc1)c1c(O)c2cc(O)ccc2oc1=O (centres undefined)	-3%	x	x	x	x	x
CC1=C(C(=O)Nc2ccccc2)C(c2ccc[nH]2)n2ncnc2N1 (centres undefined)	4%	-17%	x	u	u	-13%
O=C(NC(=S)Nc1ccccc1C(=O)O)c1ccc2ccccc2c1	-26%	27%	u	u	-24%	u
O=C(COc1ccc(Cl)cc1)NCCc1cnc[nH]1	5%	4%	-2%	-7%	x	x
O=C(NNC(=O)c1cc2cc3ccccc3nc2s1)c1ccc(F)cc1	-10%	19%	-17%	u	u	u
O=C1Nc2ccccc2Sc2ccccc21	-25%	-7%	3%	1%	x	x
O=c1ccc2c(-c3ccccc3)c3ccc(O)cc3oc-2c1	u	-3%	u	12µM*	13%	-10%
COc1cc2c(c3oc4cccc(O)c4c(=O)c13)C1C=CO[C@@H]1O2 (some centres undefined)	0%	x	x	x	x	x
CCc1ccc(N2C(=O)NC(=O)/C(=C/c3cccn3CCOc3ccc(C)cc3)C2=O)cc1	17%	-11%	-10%	3%	x	x
NC(=O)Nc1ccc(Cl)cc1	-1%	0%	-1%	21µM*	24µM*	30µM*
O=[N+]([O-])c1ccc(CN2CC=C(c3ccccc3)CC2)cc1	3%	-4%	-3%	-1%	x	x
Cc1ccc(Cn2cccc(C(=O)Nc3nnc(C)s3)c2=O)cc1	7%	6%	x	x	x	x
Oc1ccc2c3c1O[C@H]1c4oc5ccccc5c4C[C@@]4(O)C(C2)N(CC2CC2)CC[C@]314	6%	x	x	x	x	x
N#Cc1ccc(NC(=O)CCNC(=O)c2ccco2)cc1Cl	0%	77%	-4%	-1%	x	x
CC(CS(=O)(=O)c1ccc2c(c1)NC(=O)CS2)C(=O)N1CCN(c2cccc(Cl)c2)CC1 (centres undefined)	-4%	-27%	-13%	15µM*	21µM*	12µM*
COc1ccc(-c2nc(CN3C(=O)CN=C(c4ccccc4)c4ccccc43)c(C)o2)cc1OC	4%	x	x	x	x	x
Clc1ccc(C[n+]2cc(-c3ccccc3)n3c2CCC3)cc1Cl	-2%	-41%	2%	u	6.7µM*	11µM*
NNC(=O)CNc1cccc(Br)c1	12%	-4%	-15%	15µM*	21µM*	u
C=CCOc1ccc(CC2C(=O)N(C)C(=O)N(C)C2=O)cc1	-10%	11%	u	-1%	x	x
O=[N+]([O-])c1ccc(Cc2ccncc2)cc1	7%	-34%	-7%	u	u	30µM*
